# In PubChem BioAssay (NCATS):
# Calls of active or inactive are those of the source. The call rests on the fitted dose curve; in most records, active means well fitted curve in the direction sought with a large enough effect; inconclusive means small, poorly fitted or top-dose-only effect, or another doubt; inactive means no such curve, though single readings can be large; an effect the other way counts as inactive or inconclusive.
# Target: Alpha-galactosidase (Coffea arabica) (UniProt Q42656)
# Sequence (Q42656 whole entry, looked up): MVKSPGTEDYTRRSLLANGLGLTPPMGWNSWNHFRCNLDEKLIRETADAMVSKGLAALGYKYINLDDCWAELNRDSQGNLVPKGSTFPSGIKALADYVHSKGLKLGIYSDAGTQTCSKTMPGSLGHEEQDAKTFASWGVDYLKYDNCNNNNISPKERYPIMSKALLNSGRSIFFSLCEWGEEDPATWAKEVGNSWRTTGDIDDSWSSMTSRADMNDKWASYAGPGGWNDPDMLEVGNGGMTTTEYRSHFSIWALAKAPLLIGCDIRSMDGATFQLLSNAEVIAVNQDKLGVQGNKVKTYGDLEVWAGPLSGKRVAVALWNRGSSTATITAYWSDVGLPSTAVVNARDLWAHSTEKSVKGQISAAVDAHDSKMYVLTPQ
# Assay: Counterscreen for Glucocerebrosidase Inhibitors: qHTS Assay for Coffee Bean alpha-Galactosidase at pH 4.5 (AID 957)
# Settings: purified coffee bean alpha-galactosidase, fluorogenic substrate; series mostly up to 76.9 µM
# In short: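 Quantitative HTS of compounds (0.7 nM to 77 uM) against coffee bean alpha-galactosidase at pH 4.5, measuring 4-methylumbelliferone fluorescence released from 80 uM substrate.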
row,SMILES,outcome
1,N[C@@H](CO)C(=O)O,inactive
2,CC(C)(C)NC[C@H](O)c1ccc(O)c(CO)c1,inactive
3,CC(C)(Oc1ccc([C@@H]2CC2(Cl)Cl)cc1)C(=O)O,inactive
4,NC(=O)C1=CN([C@@H]2O[C@@H](COP(=O)(O)OP(=O)(O)OC[C@@H]3O[C@H](n4cnc5c(N)ncnc54)[C@@H](OP(=O)(O)O)[C@@H]3O)[C@H](O)[C@@H]2O)C=CC1,inactive
5,CCCCCCCCCCCCCCCCCCNC(=O)OC[C@@H](COP(=O)([O-])OCC[n+]1ccsc1)OC,inactive
6,O=C1O/C(=C\Br)CC[C@@H]1c1cccc2ccccc12,inactive
7,OC[C@@H]1O[C@H](O)[C@@H](Cl)[C@H](O)[C@@H]1O,inactive
8,CCCCCCCCCC(=O)N[C@@H](CN1CCOCC1)[C@@H](O)c1ccccc1,inactive
9,C[C@]12CC3CC(N)(C1)C[C@@](C)(C3)C2,inactive
10,O=C(O)[C@H]1C[C@H](C(=O)O)N1,inactive
11,CC(C)CN(C)c1nc(N)c(C(=O)N=C(N)N)nc1Cl,inactive
12,CC[C@H](C)N(C)C(=O)c1cc2ccccc2c(-c2ccccc2Cl)n1,inactive
13,N[C@H](CCCC(=O)O)C(=O)O,inactive
14,CO/N=C(\C(=O)N[C@@H]1C(=O)N2C(C(=O)O)=C(CSc3nc(=O)c(O)nn3C)CS[C@@H]12)c1csc(N)n1,inactive
15,Cc1ccccc1N1CCN(S(=O)(=O)C[C@@]23CC[C@H](C[C@H]2NC(=O)[C@@H](N)CCS(C)(=O)=O)C3(C)C)CC1,inactive
16,C[C@@H](CN1c2ccccc2Sc2ccccc21)N(C)C,inactive
17,C=C[C@H](N)CCC(=O)O,inactive
18,COC1=C(OC)C(=O)c2ccccc2C1=O,inactive
19,COc1cc([C@@H](O)CO)ccc1OS(=O)(=O)O,inactive
20,NCCCCNS(=O)(=O)c1cccc2c(Cl)cccc12,inactive

row,SMILES,outcome
1,COc1ccc(CCNC[C@H](O)c2ccc(O)cc2)cc1OC,inactive
2,CC(=O)N[C@@H](C(=O)O)C(C)(C)SN=O,inactive
3,C=CCN1CCc2c(cc(O)c(O)c2Br)[C@H](c2ccccc2)C1,inactive
4,C[C@@H](C(=O)O)c1cccc(C(=O)c2ccccc2)c1,inactive
5,CN1CCN2c3ccccc3Cc3ccccc3[C@@H]2C1,inactive
6,Nc1nc(Cl)nc2c1ncn2[C@@H]1O[C@@H](COP(=O)(O)OP(=O)(O)OP(=O)(O)O)[C@@H](O)[C@H]1O,inactive
7,C[C@@H](/C=C\c1cccc(Oc2ccc(F)cc2)c1)N(O)C(N)=O,inactive
8,CO[C@]1(NC(=O)CSCC#N)C(=O)N2C(C(=O)O)=C(CSc3nnnn3C)CS[C@H]21,inactive
9,CC(=O)O[C@]1(C(C)=O)CC[C@@H]2[C@@H]3C=C(Cl)C4=CC(=O)[C@H]5C[C@@H]5[C@]4(C)[C@H]3CC[C@]21C,inactive
10,N[C@H](CCC(=O)NCS(=O)(=O)O)C(=O)O,inactive
11,Cc1nnc(SCC2=C(C(=O)O)N3C(=O)[C@@H](NC(=O)Cn4cnnn4)[C@@H]3SC2)s1,inactive
12,N[C@H](CCCP(=O)(O)O)C(=O)O,inactive
13,CCCCCN(CCCCC)C(=O)[C@H](CCC(=O)O)NC(=O)c1ccc(Cl)c(Cl)c1,inactive
14,O=C(/C=C\c1ccc(O)c(O)c1)OCCc1ccccc1,inactive
15,C[C@@H]1O[C@@H](n2cc(F)c(=O)[nH]c2=O)[C@H](O)[C@@H]1O,inactive
16,CCCCCC[C@@H]([C@H](C)O)n1cnc2c(N)ncnc21,inactive
17,Nc1ncnc2c1ncn2[C@@H]1O[C@@H](COP(=O)(O)OP(=O)(O)OP(=O)(O)OP(=O)(O)OC[C@@H]2O[C@@H](n3cnc4c(N)ncnc43)[C@@H](O)[C@H]2O)[C@H](O)[C@@H]1O,inactive
18,CN1Cc2c(N)cccc2[C@H](c2ccccc2)C1,inactive
19,C=C(C)[C@@H]1CC=C(C(=O)O)CC1,inactive
20,C[C@@]12C(=O)OC(=O)[C@@]1(C)[C@H]1CC[C@@H]2O1,inactive

# Target: Alpha-galactosidase (Coffea arabica) (UniProt Q42656)
# Assay: Counterscreen for Glucocerebrosidase Inhibitors: qHTS Assay for Coffee Bean alpha-Galactosidase at pH 5.9 (AID 998)
# Settings: coffee bean alpha-galactosidase enzyme assay; series mostly up to 76.9 µM
# In short: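 In 50 mM citric acid pH 5.9 with 0.005% Tween-20, coffee bean enzyme hydrolyses 80 uM 4-MU alpha-D-galactopyranoside over 20 min at RT. Activity is normalized to controls; AC50 comes from Hill-modelled concentration-response data.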
row,SMILES,outcome
1,N[C@@H](CO)C(=O)O,inactive
2,CC(C)(C)NC[C@H](O)c1ccc(O)c(CO)c1,inactive
3,CC(C)(Oc1ccc([C@@H]2CC2(Cl)Cl)cc1)C(=O)O,inactive
4,NC(=O)C1=CN([C@@H]2O[C@@H](COP(=O)(O)OP(=O)(O)OC[C@@H]3O[C@H](n4cnc5c(N)ncnc54)[C@@H](OP(=O)(O)O)[C@@H]3O)[C@H](O)[C@@H]2O)C=CC1,inactive
5,CCCCCCCCCCCCCCCCCCNC(=O)OC[C@@H](COP(=O)([O-])OCC[n+]1ccsc1)OC,inactive
6,O=C1O/C(=C\Br)CC[C@@H]1c1cccc2ccccc12,inactive
7,OC[C@@H]1O[C@H](O)[C@@H](Cl)[C@H](O)[C@@H]1O,inactive
8,CCCCCCCCCC(=O)N[C@@H](CN1CCOCC1)[C@@H](O)c1ccccc1,inactive
9,C[C@]12CC3CC(N)(C1)C[C@@](C)(C3)C2,inactive
10,O=C(O)[C@H]1C[C@H](C(=O)O)N1,inactive
11,CC(C)CN(C)c1nc(N)c(C(=O)N=C(N)N)nc1Cl,inactive
12,CC[C@H](C)N(C)C(=O)c1cc2ccccc2c(-c2ccccc2Cl)n1,inactive
13,N[C@H](CCCC(=O)O)C(=O)O,inactive
14,CO/N=C(\C(=O)N[C@@H]1C(=O)N2C(C(=O)O)=C(CSc3nc(=O)c(O)nn3C)CS[C@@H]12)c1csc(N)n1,inactive
15,Cc1ccccc1N1CCN(S(=O)(=O)C[C@@]23CC[C@H](C[C@H]2NC(=O)[C@@H](N)CCS(C)(=O)=O)C3(C)C)CC1,inactive
16,C[C@@H](CN1c2ccccc2Sc2ccccc21)N(C)C,inactive
17,C=C[C@H](N)CCC(=O)O,inactive
18,COC1=C(OC)C(=O)c2ccccc2C1=O,inactive
19,COc1cc([C@@H](O)CO)ccc1OS(=O)(=O)O,inactive
20,NCCCCNS(=O)(=O)c1cccc2c(Cl)cccc12,inactive

row,SMILES,outcome
1,COc1ccc(CCNC[C@H](O)c2ccc(O)cc2)cc1OC,inactive
2,CC(=O)N[C@@H](C(=O)O)C(C)(C)SN=O,inactive
3,C=CCN1CCc2c(cc(O)c(O)c2Br)[C@H](c2ccccc2)C1,inactive
4,C[C@@H](C(=O)O)c1cccc(C(=O)c2ccccc2)c1,inactive
5,CN1CCN2c3ccccc3Cc3ccccc3[C@@H]2C1,inactive
6,Nc1nc(Cl)nc2c1ncn2[C@@H]1O[C@@H](COP(=O)(O)OP(=O)(O)OP(=O)(O)O)[C@@H](O)[C@H]1O,inactive
7,C[C@@H](/C=C\c1cccc(Oc2ccc(F)cc2)c1)N(O)C(N)=O,inactive
8,CO[C@]1(NC(=O)CSCC#N)C(=O)N2C(C(=O)O)=C(CSc3nnnn3C)CS[C@H]21,inactive
9,CC(=O)O[C@]1(C(C)=O)CC[C@@H]2[C@@H]3C=C(Cl)C4=CC(=O)[C@H]5C[C@@H]5[C@]4(C)[C@H]3CC[C@]21C,inactive
10,N[C@H](CCC(=O)NCS(=O)(=O)O)C(=O)O,inactive
11,Cc1nnc(SCC2=C(C(=O)O)N3C(=O)[C@@H](NC(=O)Cn4cnnn4)[C@@H]3SC2)s1,inactive
12,N[C@H](CCCP(=O)(O)O)C(=O)O,inactive
13,CCCCCN(CCCCC)C(=O)[C@H](CCC(=O)O)NC(=O)c1ccc(Cl)c(Cl)c1,inactive
14,O=C(/C=C\c1ccc(O)c(O)c1)OCCc1ccccc1,inactive
15,C[C@@H]1O[C@@H](n2cc(F)c(=O)[nH]c2=O)[C@H](O)[C@@H]1O,inactive
16,CCCCCC[C@@H]([C@H](C)O)n1cnc2c(N)ncnc21,inactive
17,Nc1ncnc2c1ncn2[C@@H]1O[C@@H](COP(=O)(O)OP(=O)(O)OP(=O)(O)OP(=O)(O)OC[C@@H]2O[C@@H](n3cnc4c(N)ncnc43)[C@@H](O)[C@H]2O)[C@H](O)[C@@H]1O,inactive
18,CN1Cc2c(N)cccc2[C@H](c2ccccc2)C1,inactive
19,C=C(C)[C@@H]1CC=C(C(=O)O)CC1,inactive
20,C[C@@]12C(=O)OC(=O)[C@@]1(C)[C@H]1CC[C@@H]2O1,inactive
